# Laboratory results published in the supplement of paper PMC6555819.
# System: PXR:RXRa (NR concentration 270 nM, RXRa partner concentration 90 nM)
# Assay: PBM binding z-score (relative to random genomic background probes); higher = stronger binding; sequences stand for … in GC…GCGATTGACAGCGTAGAATGAAGG
# In short: (§1)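 Regression normalization was applied to scanned fluorescence from custom Agilent 4×180K protein-binding microarrays. Before scanning, arrays were incubated 1 h with ligand-free nuclear receptor dimers, and binding was detected with antibodies against each partner (one per run). Binding z-scores use the random background probes as reference.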
row,Sequence,PBM binding z-score
1,TATACAGGGTCAAAGGGCAGAGTACGAATGTCGA,5.21
2,CGTCCAAGGTCAAAGGTCAGGGAAGAGATGACGG,7
3,CAAACTAGGTCACCGGAAGGTCAAAGTTCGCATG,6.49
4,TAGCCTAGGTTATGCGGGCCAGTATAGTGTCGGC,-0.511
5,CGAACTAGGTCAAAGGCCAGTGAAAGGCGACGTA,1.79
6,CCGACTGGGGCAAAGGTTACGATACTCAGTACGA,2.51
7,ACTCGGAGGACAGAGGTCAGAGCTACGCCAGTGA,3.17
8,CCAGACAGGTGAAAGGTCACTCAGTCTGGTACGC,5.74
9,ACTAGCAGGTCAAGGGTCACTCAAGATTAGTCCG,5.82
10,CATACACGGTCAGCTAGGCCAGAGTAGGGACGGC,-0.388
11,TCAGATAGGTAAAGGTGAAAGTCGAACGATATGA,0.975
12,ATATGTAGGTCAGGGTCATTCAGAAAGTAGGGAA,4.42
13,CTAACTAGGTCACCGGAAGGTCAAAGTCCGCATG,6.02
14,CGTCCAAGGTCAGCAGGTGAGTGAAAGCGACGTG,2.41
15,TCATATAGGTAATAAAGGTGAAAGTCGGCATCTA,1.34
16,CAAAATAGGTCAAGGTCAAAGTCGGTTTGTGCCA,5.51

row,Sequence,PBM binding z-score
1,CGTCCAAGGTCAGCAGGTCAGAGAAAGCGACGTG,4.02
2,TCTAGTTGGTCACGGAGGTCACACGCGACGGGTA,4.55
3,TCATATAGGTTAAAGGTGAAAGTCGGTGTGGTAA,3.73
4,CAAACTAGGTCACGAGGTCAAAGTCCGCTTCCCG,6.15
5,CCTACTGGGCCAAGGTCTTTGATCAGTCAAAGCA,-0.407
6,CGTCCAAGGTCAATGCTAGCTCAGTGAAAGCATT,3.48
7,CCTAGTGGGCCAAAGGTCATTGATTCCAATGCTC,5.83
8,CCTGCTAGGTCAAGGGTCAGCTAAAGCAGCTCGC,4.65
9,AGTCAAATTTCACTAGGTAACGTAAGATTCAGCT,0.334
10,ACTCGGAGGGCAAAGGTCAGAGCTACGCCAGTGA,5.61
11,GATACAGGGTCAGCTAGAGGTCAGAGTATGGAAA,5.99
12,AGAATGGGGTTAAGATCAGGGAAACAGAATACAT,2.98
13,TCATATAGGTAATCAGGTGAAAGTCCGTAAGTTA,0.832
14,CGTCCAAGGTCAAGGTCACTGAAAGAGACTCGAA,5.68
15,CGTCCAAGCTCAGCAGGTCAGTGAAAGCGACGTG,0.0588
16,CGAACTAGGTCAAAGGACACTGAAAGGCGACGTA,1.6

# System: PXR homodimer (NR concentration 270 nM)
# Assay: as above
# In short: as §1
row,Sequence,PBM binding z-score
1,TATACAGGGTCAAAGGGCAGAGTACGAATGTCGA,1.62
2,CGTCCAAGGTCAAAGGTCAGGGAAGAGATGACGG,1.61
3,CAAACTAGGTCACCGGAAGGTCAAAGTTCGCATG,3.62
4,TAGCCTAGGTTATGCGGGCCAGTATAGTGTCGGC,-0.854
5,CCTACTGGGCCAAAAAGGCCATTGATGCCGATAA,-0.211
6,CGAACTAGGTCAAAGGCCAGTGAAAGGCGACGTA,-0.54
7,ATCTCTAGGTTAAAGTTCAGTGAATCCCGAGGAT,1.85
8,CCGACTGGGGCAAAGGTTACGATACTCAGTACGA,-0.536
9,ACTCGGAGGACAGAGGTCAGAGCTACGCCAGTGA,0.328
10,CAAACTAGGTCACAGAGGTCAAAGTTCGTGCGTA,12.2
11,CCAGACAGGTGAAAGGTCACTCAGTCTGGTACGC,1.88
12,CAATCTAGGTCACAGAGGTCAAAGTCCGTGCGTA,11.9
13,ACTAGCAGGTCAAGGGTCACTCAAGATTAGTCCG,0.469
14,CATACACGGTCAGCTAGGCCAGAGTAGGGACGGC,-0.264
15,GCTTCCGGGTCAAAGGTTATAGCATGAATAGAAT,0.927
16,TCAGATAGGTAAAGGTGAAAGTCGAACGATATGA,0.0879
17,ATATGTAGGTCAGGGTCATTCAGAAAGTAGGGAA,1.93
18,CTAACTAGGTCACCGGAAGGTCAAAGTCCGCATG,2.05
19,CGTCCAAGGTCAGCAGGTGAGTGAAAGCGACGTG,0.206
20,TCTAGTAGGTCACGGAGGTCACACACGACGGGTA,7.52

row,Sequence,PBM binding z-score
1,TCATATAGGTAATAAAGGTGAAAGTCGGCATCTA,0.488
2,CAAAATAGGTCAAGGTCAAAGTCGGTTTGTGCCA,2.04
3,CGTCCAAGGTCAGCAGGTCAGAGAAAGCGACGTG,0.651
4,CGTCCAAGGTCAAAGGTCACTGAAGAGATGACGG,2.15
5,TCTAGTTGGTCACGGAGGTCACACGCGACGGGTA,1.5
6,TCATATAGGTTAAAGGTGAAAGTCGGTGTGGTAA,0.749
7,CAAACTAGGTCACGAGGTCAAAGTCCGCTTCCCG,3.42
8,CCTACTGGGCCAAGGTCTTTGATCAGTCAAAGCA,-0.601
9,CGTCCAAGGTCAATGCTAGCTCAGTGAAAGCATT,0.507
10,CCTAGTGGGCCAAAGGTCATTGATTCCAATGCTC,3.2
11,CCTGCTAGGTCAAGGGTCAGCTAAAGCAGCTCGC,0.026
12,AGTCAAATTTCACTAGGTAACGTAAGATTCAGCT,-0.0218
13,ACTCGGAGGGCAAAGGTCAGAGCTACGCCAGTGA,0.191
14,GATACAGGGTCAGCTAGAGGTCAGAGTATGGAAA,1.34
15,AGAATGGGGTTAAGATCAGGGAAACAGAATACAT,2.24
16,TCATATAGGTAATCAGGTGAAAGTCCGTAAGTTA,0.68
17,CGTCCAAGGTCAAGGTCACTGAAAGAGACTCGAA,1.6
18,CGTCCAAGCTCAGCAGGTCAGTGAAAGCGACGTG,-0.688
19,CGAACTAGGTCAAAGGACACTGAAAGGCGACGTA,-0.0402
